“And” between values parts separate entries of the source, which are not always exact repeats. Equal entries are not always repeated. Results filed as inconclusive are left out. A call without a number means that no potency is given here. Unmarked numbers belong to inactive results. The source made the active and inactive calls. Calls come from the whole dose curve; as a rule, active = well fitted cell-killing curve with a large enough effect; inconclusive = small, poorly fitted or top-dose-only effect; inactive = flat fitted curve, though single readings scatter.

One experiment in a line: Cellular viability qHTS for adrenocortical cancer (ACC) cell line SW-13 (AID 1963989).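 Note: cells grown in serum-free medium with ITS supplement; nearly all actives have a fitted effect of over 65% in size.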 Conditions: SW-13 ACC cells viability, CellTiter-Glo, 48 h; activity (max response): hits give low values. The essentials: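 Viability was read as CellTiter-Glo luminescence after 48 h compound treatment (up to 46 uM final) of SW-13 cells grown serum-free; titration curves were fit with a four-parameter logistic model to give IC50 and efficacy.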
For orientation: In qHTS, concentration-response curves come from the screen itself.
On to `N[C@H](Cc1c[nH]c2ccccc12)C(=O)O`, for which the activity (max response) was 5.49%.

Take `CC(=O)N1CCN(c2ccc(NC(=O)Cc3cnc(-c4ccnc(F)c4)c(C)c3)nc2)CC1`: the activity (max response) is 4.66%.

Consider `CS(=O)(=O)c1ccc(-c2cnc(NCc3ccco3)n3cnnc23)cc1`, for which the activity (max response) was -12%.

In the case of `CCn1nc(C(=O)O)c(=O)c2cc3c(cc21)OCO3`, the activity (max response) was 1.15%.

Consider `COc1ccc2[nH]c(S(=O)Cc3ncc(C)c(OC)c3C)nc2n1` (stereo not drawn), for which the activity (max response) is 4.99% and -14.4%.

Regarding `Cc1cc2c(OCC(CNC(C)(C)C)OC(=O)c3ccccc3)cccc2[nH]1` (stereo not drawn), the activity (max response) was 7.67%.

With `COc1cc(/C=C(\C#N)C(=O)Nc2nnc(C(F)(F)F)s2)ccc1OCc1ccc(C(F)(F)F)cc1C(F)(F)F`, the activity (max response) was -15.8%.

On to `Fc1ccc(-c2nc(-c3ccccc3F)[nH]c2-c2ccncc2)cc1`, for which the activity (max response) is -20.2%.

`COC(=O)N(C)c1c(N)nc(-c2nn(Cc3ccccc3F)c3ncccc23)nc1N`: the activity (max response) was -4.16%.

As for `C=CC[N+]1([C@H]2C[C@H]3[C@@H]4CC[C@H]5C[C@H](OC(C)=O)[C@@H](N6CCCCC6)C[C@]5(C)[C@H]4CC[C@]3(C)[C@H]2OC(=O)CC)CCCCC1`, the activity (max response) is -4.47%.

With `Cc1ccc(NC(=O)[C@H]2CCCN(C(=O)c3c(C)cccc3F)[C@H]2c2ccc(NC3CCCC3)cc2)cc1C(F)(F)F`, the activity (max response) was -13.2%.

A short description of another experiment: Cellular viability qHTS for adrenocortical cancer (ACC) cell line NCI-H295R (AID 1963990). Note: nearly all actives have a fitted effect of over 60% in size. Note: potency is the fitted concentration of half-maximal effect. The settings on record: CellTiter-Glo ATP luminescence, 48 h; series mostly up to 46.1 µM. The essentials:
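CellTiter-Glo ATP luminescence, read 48 h after compound addition, measured viability of NCI-H295R adrenocortical cells grown serum-free with ITS. Final concentrations spanned up to 46 uM. Data normalized to DMSO and doxorubicin, fitted for IC50 and maximal response.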
Consider `CC(=O)Nc1ccc(S(=O)(=O)Nc2ccc([N+](=O)[O-])cc2)cc1`, for which the Potency result was “inactive”.

As for `COc1cc(O)c(C(=O)c2ccccc2)cc1S(=O)(=O)O`, the Potency entry was “inactive”.

On to `CNc1nc(C)nc(N[C@H]2CCC[C@@H](C(=O)NCc3ccc(C#N)cc3C(F)(F)F)C2)n1`, for which the Potency result was “inactive”.

For the compound `CC(C)(CNC(=O)c1cccc(-c2noc(C(F)(F)F)n2)c1)c1coc(-c2ccccc2)n1`, the Potency result is “inactive”.

For `O=C1NC(=O)/C(=C/c2ccc(-c3ccc(F)cc3O)o2)S1`, the Potency was 25.1 µM (active).

Take `C=C[C@@]1(C)CC(=O)[C@]2(O)[C@@]3(C)[C@@H](O)CCC(C)(C)[C@@H]3[C@H](O)[C@H](OC(C)=O)[C@@]2(C)O1`: the Potency result was “inactive”.

Consider `C[C@]12CC[C@H](O)CC1=CC[C@@H]1[C@@H]2CC[C@]2(C)C(c3cccnc3)=CC[C@@H]12`, for which the Potency entry was “inactive”.

Take `N[C@H](Cc1c[nH]c2ccccc12)C(=O)O`: the Potency result was “inactive”.

For `Cc1ccc(-c2nn(C(C)(C)CNC(=O)c3ccncc3)c3ncnc(N)c23)cc1`, the Potency was 8.91 µM (active).

Consider `C=C1C[C@H]2[C@@H]3C=C(C)C4=CC(=O)CC[C@]4(C)[C@H]3CC[C@]2(C)[C@@]1(OC(C)=O)C(C)=O`, for which the Potency entry is “inactive”.

Take `CC(=O)N1CCN(c2ccc(NC(=O)Cc3cnc(-c4ccnc(F)c4)c(C)c3)nc2)CC1`: the Potency entry was “inactive”.

For the compound `C=C[C@H]1CN2CC[C@H]1C[C@H]2[C@H](O)c1ccnc2ccc(OC)cc12`, the Potency result is “inactive”.

Take `NC(N)=NCCN1CCCCCCC1`: the activity change, negative = viability loss is 7.14% [at 0.587 µM].

With `O=C([C@@H](Cc1cccc(C(F)(F)F)c1)NS(=O)(=O)c1cc(F)c2c(c1)CCNC2)N1CCCC1`, the Potency result is “inactive”.

With `CS(=O)(=O)c1ccc(-c2cnc(NCc3ccco3)n3cnnc23)cc1`, the Potency result was “inactive”.

`CCn1nc(C(=O)O)c(=O)c2cc3c(cc21)OCO3`: the Potency entry was “inactive”.

With `COc1ccc2[nH]c(S(=O)Cc3ncc(C)c(OC)c3C)nc2n1` (stereo not drawn), the Potency entry is “inactive”.

For `CO/N=C(/C(=O)N[C@@H]1C(=O)N2C(C(=O)OCOC(=O)C(C)(C)C)=C(C)CS[C@H]12)c1csc(N)n1`, the Potency result was “inactive”.

As to `c1ccc(CNCCNCc2ccccc2)cc1`, the Potency entry is “inactive”.

For the compound `Cc1cc2c(OCC(CNC(C)(C)C)OC(=O)c3ccccc3)cccc2[nH]1` (stereo not drawn), the Potency result is “inactive”.

Take `C[C@]12CCC(=O)C=C1C=C[C@@H]1[C@@H]2CC[C@@]2(C)[C@H]1CC[C@@]21CCC(=O)O1`: the Potency entry was “inactive”.

As to `O=C1NC(=O)/C(=C\c2ccc(-c3ccc(F)cc3)o2)S1`, the Potency entry is “inactive”.

For the compound `CC(=O)Oc1cccc2c1C(=O)c1c(OC(C)=O)cc(C(=O)O)cc1C2=O`, the Potency entry was “inactive”.

As for `C[C@]12CC[C@@H]3c4ccc(O)cc4CC[C@H]3[C@@H]1C[C@@H](O)[C@@H]2O`, the Potency entry is “inactive”.

`CC#C[C@@H](CC(=O)O)c1ccc(OCc2cccc(-c3ccc(C(F)(F)F)cc3)c2)cc1`: the Potency was 31.6 µM (active).

`COc1cc(/C=C(\C#N)C(=O)Nc2nnc(C(F)(F)F)s2)ccc1OCc1ccc(C(F)(F)F)cc1C(F)(F)F`: the Potency entry is “inactive”.

`CCCCC(=O)OCC(=O)[C@H]1[C@H](C)C[C@H]2[C@@H]3C[C@H](F)C4=CC(=O)C=C[C@]4(C)[C@@]3(F)[C@@H](O)C[C@@]21C`: the Potency result was “inactive”.

(Values after PubChem BioAssay (NCATS).)
